Experimental data from PubChem BioAssay (Tox21).
Inconclusive results are not listed. A call without a number means that no potency is given here. Active and inactive are the calls of the source. Unless noted, calls follow the shape of the dose curve; as a rule, active = well fitted curve in the direction sought with a large enough effect in the repeat runs; inconclusive = weak or mixed curves; inactive = no such curve, though single readings can be large; an effect the other way counts as inactive or inconclusive.

What was measured:
[1] = Caspase-3/7 induction in HepG2 cells by small molecules, qHTS assay (AID 1346978); also: nearly all actives have a fitted effect of over 15% in size; also: potency is read from the fitted curve at half-maximal effect
Outline: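 Caspase-3/7 induction was measured by Caspase-Glo 3/7 luminescence (30 min, room temperature) after a 17 hr compound exposure of wild-type HepG2 cells seeded at 2,000 per well and pre-incubated 5 hr.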

[2] = Caspase-3/7 induction in CHO-K1 cells by small molecules, qHTS assay (AID 1346980); also: nearly all actives have a fitted effect of over 15% in size; also: potency is read from the fitted curve at half-maximal effect
Outline: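 Luminescent Caspase-Glo 3/7 read (30min, room temperature) quantified apoptosis induction. Cells were wild-type CHO-K1, treated with compound for 17hr at 37 C and 5% CO2.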

[3] = Caspase-3/7 induction in HepG2 cells by small molecules, qHTS cell viability counter screen (AID 1346981); also: nearly all actives have a fitted effect of over 30% in size; also: potency is read from the fitted curve at half-maximal effect
Outline: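 Steps: seed 2,000 HepG2 cells per well; incubate 5 hr at 37 C; pin-add compounds in DMSO; incubate 16 hr; add CellTiter-Fluor; after 1 hr at 37 C and 5% CO2, read fluorescence.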

[4] = molecular target: Acetylcholinesterase (Homo sapiens) (UniProt P22303); assay: Acetylcholinesterase (AChE) small molecule antagonists: colormetric cell-based qHTS assay (AID 1347395; calls by dose curve; also: nearly all actives have a fitted effect of over 30% in size; also: potency is read from the fitted curve at half-maximal effect)
Outline: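 Quantitative HTS in attached SH-SY5Y cells: 30 min compound exposure, then 90 min with acetylthiocholine and DTNB at 37 C; colour from thiocholine reports AChE activity.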

[5] = molecular target: Acetylcholinesterase (Homo sapiens) (UniProt P22303); assay: Acetylcholinesterase (AChE) small molecule antagonists: enzyme-based qHTS assay (AID 1347397; calls by dose curve; also: nearly all actives have a fitted effect of over 55% in size; also: potency is read from the fitted curve at half-maximal effect); conditions: Potency: AChE enzyme activity inhibition
Outline: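 Absorbance-based detection of thiocholine with DTNB served as the read-out. Recombinant human AChE was exposed to compound for 30 min at RT before a 10 min RT incubation with acetylthiocholine.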

[6] = Caspase-3/7 induction in CHO-K1 cells by small molecules, qHTS cell viability counter screen (AID 1346979); also: nearly all actives have a fitted effect of over 35% in size; also: potency is read from the fitted curve at half-maximal effect
Outline: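 Seeding: 1,500 CHO-K1 cells/well. Rest: 5hr, 37C. Treatment: compounds in DMSO, 16hr. Read: CellTiter-Fluor, 1hr, fluorescence.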

[7] = molecular target: Nuclear receptor subfamily 1 group I member 2 (Homo sapiens) (UniProt O75469); assay: Human pregnane X receptor (PXR) small molecule agonists, qHTS assay (AID 1346982); also: nearly all actives have a fitted effect of over 35% in size; also: potency is read from the fitted curve at half-maximal effect
Outline: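 Agonist mode qHTS: PXR-Luc HepG2 cells plated 5 hr before DMSO-dissolved compounds were pinned in, cultured 24 hr at 37 C, 5% CO2; ONE-Glo luminescence readout.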

[8] = molecular target: Nuclear receptor subfamily 1 group I member 2 (Homo sapiens) (UniProt O75469); assay: CYP3A4 induction through human pregnane X receptor (PXR) by small molecules, qHTS assay (AID 1346984); also: nearly all actives have a fitted effect of over 40% in size
Outline: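 Steps: seed DPX-2 cells, 5 hr at 37C; pin-transfer compounds; 24 hr at 37C; add Luciferin-IPA (3uM final), 3 hr at 37C; add One-Glo, 30 min RT; read luminescence.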

[9] = molecular target: Nuclear receptor subfamily 1 group I member 2 (Homo sapiens) (UniProt O75469); assay: Human pregnane X receptor (PXR) activation by small molecules, qHTS assay (AID 1346985); also: nearly all actives have a fitted effect of over 40% in size
Outline: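 DPX-2 cells (HepG2 co-transfected with a PXR response element and a CYP3A4-promoter luciferase construct) were seeded at 2,000 per well, rested 5 hr at 37C, then exposed to DMSO-dissolved compounds for 24 hr. Activation was read as luciferase luminescence.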

[10] = molecular target: Nuclear receptor subfamily 1 group I member 2 (Rattus norvegicus) (UniProt Q9R1A7); assay: Rat pregnane X receptor (rPXR) activation by small molecules, qHTS assay (AID 1346983); conditions: rPXR luciferase reporter cells, One-Glo luminescence, 24 h; max activation: stronger effect = higher value; also: nearly all actives have a fitted effect of over 20% in size
Outline: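 Luminescent readout (One-Glo luciferase, 30 min room temperature) followed 24 hr compound treatment at 37 C of rPXR cells plated 2,000 per well and preincubated 5hr; qHTS format with compounds delivered in DMSO.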

Acetylcholinesterase (Homo sapiens), sequence (P22303 whole entry, looked up): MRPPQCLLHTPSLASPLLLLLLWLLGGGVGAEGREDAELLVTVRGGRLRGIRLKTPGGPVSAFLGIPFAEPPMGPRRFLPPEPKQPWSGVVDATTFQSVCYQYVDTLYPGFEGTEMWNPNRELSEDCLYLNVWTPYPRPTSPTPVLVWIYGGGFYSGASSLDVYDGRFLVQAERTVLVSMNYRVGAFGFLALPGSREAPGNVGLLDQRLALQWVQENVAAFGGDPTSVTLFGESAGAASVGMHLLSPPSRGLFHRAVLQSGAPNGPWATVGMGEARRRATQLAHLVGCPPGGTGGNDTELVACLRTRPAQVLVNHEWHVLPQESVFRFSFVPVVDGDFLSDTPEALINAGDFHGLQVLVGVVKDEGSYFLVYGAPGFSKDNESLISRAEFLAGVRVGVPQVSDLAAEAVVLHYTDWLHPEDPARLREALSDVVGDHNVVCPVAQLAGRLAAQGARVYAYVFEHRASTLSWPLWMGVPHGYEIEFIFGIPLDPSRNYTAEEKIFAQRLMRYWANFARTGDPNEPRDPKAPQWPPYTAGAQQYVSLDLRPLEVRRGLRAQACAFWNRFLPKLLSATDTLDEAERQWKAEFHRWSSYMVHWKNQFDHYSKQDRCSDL
Nuclear receptor subfamily 1 group I member 2 (Homo sapiens), sequence (O75469 whole entry, looked up): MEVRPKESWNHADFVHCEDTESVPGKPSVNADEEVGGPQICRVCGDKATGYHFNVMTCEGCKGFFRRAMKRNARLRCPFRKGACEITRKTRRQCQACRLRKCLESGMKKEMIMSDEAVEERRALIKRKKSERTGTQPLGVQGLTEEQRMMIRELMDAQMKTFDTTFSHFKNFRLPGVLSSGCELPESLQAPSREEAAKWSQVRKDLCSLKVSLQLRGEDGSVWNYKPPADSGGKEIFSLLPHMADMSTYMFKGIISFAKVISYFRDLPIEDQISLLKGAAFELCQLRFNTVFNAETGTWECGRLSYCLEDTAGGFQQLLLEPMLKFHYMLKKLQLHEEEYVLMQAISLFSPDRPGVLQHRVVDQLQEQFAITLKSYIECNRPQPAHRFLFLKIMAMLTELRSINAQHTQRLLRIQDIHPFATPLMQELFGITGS
Nuclear receptor subfamily 1 group I member 2 (Rattus norvegicus), sequence (Q9R1A7 whole entry, looked up): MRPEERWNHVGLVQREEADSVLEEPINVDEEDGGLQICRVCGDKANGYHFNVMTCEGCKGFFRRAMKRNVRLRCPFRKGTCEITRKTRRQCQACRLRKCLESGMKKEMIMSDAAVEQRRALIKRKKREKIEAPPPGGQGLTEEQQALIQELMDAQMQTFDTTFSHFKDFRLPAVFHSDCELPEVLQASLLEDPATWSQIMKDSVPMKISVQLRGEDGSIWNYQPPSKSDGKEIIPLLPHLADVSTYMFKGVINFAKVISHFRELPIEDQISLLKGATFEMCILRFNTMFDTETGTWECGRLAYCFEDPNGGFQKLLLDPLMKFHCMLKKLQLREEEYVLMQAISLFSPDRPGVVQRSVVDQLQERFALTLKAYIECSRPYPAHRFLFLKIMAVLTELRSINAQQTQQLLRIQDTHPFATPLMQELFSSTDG

Row | SMILES | Potency [1] | Potency [2] | Potency [3] | Potency [4] | Potency [5] | Potency [6] | Potency [7] | Potency [8] | Potency [9] | max activation [10]
1 | ClC1=C(Cl)[C@]2(Cl)[C@H]3[C@H]([C@H]4C=C[C@H]3C4)[C@@]1(Cl)C2(Cl)Cl | inactive | inactive | inactive | inactive | inactive |  |  |  |  | 
2 | COP(=O)(OC)SCn1c(=O)oc2cc(Cl)cnc21 | inactive | inactive |  | 3.56 µM (active) | 7.1 µM (active) | inactive |  |  |  | 
3 | CCN(CC)C(=S)[S-].CCN(CC)C(=S)[S-].[Zn+2] | 1.08 µM (active) |  | 27.1 µM (active) | inactive | inactive | 2.41 µM (active) | 4.29 µM (active) |  |  | 
4 | ClCc1ccccc1CCl | inactive |  | inactive | inactive | inactive | 61.1 µM (active) | inactive |  |  | 
5 | C=CC(=O)OCCCCOC(=O)C=C | inactive |  |  | inactive | inactive | 24.3 µM (active) | inactive |  |  | 
6 | C[C@]12CC[C@@H]3c4ccc(OC(=O)N(CCCl)CCCl)cc4CC[C@H]3[C@@H]1CC[C@@H]2O | inactive | inactive | inactive | inactive | inactive |  | inactive | inactive | inactive | 
7 | CN(C)CCc1c[nH]c2cccc(O)c12 | inactive | inactive | inactive | 19.8 µM (active) | inactive |  | inactive |  |  | 
8 | Nc1ccccc1C(=O)OC/C=C/c1ccccc1 | inactive | inactive | inactive | inactive | inactive |  | 21.7 µM (active) |  |  | 
9 | COC(=O)N(C(=O)N1COC2(C(=O)OC)Cc3cc(Cl)ccc3C2=N1)c1ccc(OC(F)(F)F)cc1 (configuration not stated) | inactive | inactive | inactive | inactive | inactive |  | 10.6 µM (active) |  |  | 
10 | CC(C)(C)c1ccc(CSc2cnn(C(C)(C)C)c(=O)c2Cl)cc1 | inactive | inactive |  | inactive | inactive | 0.0172 µM (active) | inactive |  |  | 
11 | SCc1ccco1 | inactive | inactive | inactive | inactive | inactive |  | inactive |  |  | 
12 | CN(C)CCc1c[nH]c2ccc(O)cc12 | inactive | inactive | inactive | inactive | inactive |  | inactive |  |  | 
13 | Oc1c(Cl)c(Cl)cc(Cl)c1Cl | inactive | inactive | inactive | inactive | inactive |  |  |  |  | 
14 | C[C@H]1CC[C@@H]2[C@@H](C)[C@H]3[C@H](C[C@H]4[C@@H]5CC=C6CC(O[C@@H]7O[C@H](CO)[C@H](O)[C@H](O[C@@H]8O[C@H](CO)[C@@H](O)[C@H](O)[C@H]8O)[C@H]7O[C@H]7O[C@@H](C)[C@H](O)[C@@H](O)[C@H]7O)CC[C@]6(C)[C@H]5CC[C@]34C)N2C1 (some centres not stated) | inactive | inactive | 31.6 µM (active) | 26 µM (active) | inactive |  |  | inactive | inactive | -11.8% (inactive)
15 | CCCCCCCCCCCCCC[P+](CCCCCC)(CCCCCC)CCCCCC (tested in a mixture with another compound) | 19.3 µM (active) |  | 24.3 µM (active) | inactive | 20 µM (active) | 4.33 µM (active) | 2.17 µM (active) |  |  | 
16 | C=CC(=O)OCC(COC(=O)C=C)(COC(=O)C=C)COC(=O)C=C | 15.4 µM (active) |  | 15.4 µM (active) | inactive | inactive | 3.86 µM (active) |  |  |  | 
17 | CCSC(C)CC1CC(=O)C(/C(CC)=N/OC/C=C/Cl)=C(O)C1 (configuration not stated) |  | inactive | inactive | 30.9 µM (active) | inactive | inactive | inactive |  |  | 
18 | N#Cc1ccccc1N |  | inactive | inactive | inactive | inactive | inactive | inactive |  |  | 
19 | CCC[CH2][Sn]([CH2]CCC)([CH2]CCC)[O]C(=O)c1ccccc1 |  | 1.93 µM (active) | 4.86 µM (active) | inactive | inactive | 0.77 µM (active) | 0.486 µM (active) |  |  | 
20 | OC(c1ccc(Cl)cc1)(c1ccc(Cl)cc1)C(Cl)(Cl)Cl | inactive |  | inactive | inactive | inactive |  | 24.3 µM (active) |  |  | 
21 | ClCCN1CCOCC1 |  | inactive | inactive | inactive | inactive | inactive | inactive |  |  | 
22 | N#CC(Cl)Cl |  | inactive | inactive | inactive | inactive | inactive | inactive |  |  | 
23 | ClC(Cl)=C(Cl)Cl |  | inactive | inactive | inactive | inactive | inactive | inactive |  |  | 
24 | N#CNC#N |  | inactive | inactive | inactive | inactive | inactive | inactive |  |  | 
